Laboratory results taken from PubChem BioAssay (NCATS).
Results filed as inconclusive are left out. Calls of active or inactive are those of the source. Calls come from the whole dose curve; as a rule, active = well fitted curve in the direction sought with a large enough effect; inconclusive = small, poorly fitted or top-dose-only effect, or another doubt; inactive = no such curve, though single readings can be large; an effect the other way counts as inactive or inconclusive.

Key:
[1] = system: CP215; experiment: qHTS profiling for inhibitors of Plasmodium falciparum proliferation (AID 504749); note: nearly all actives have a fitted effect of over 60% in size; note: potency is the fitted concentration of half-maximal effect; settings: P. falciparum in erythrocytes, SYBR Green DNA, 72 h; series mostly up to 28.7 µM
Summary of the method: (§1)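 Fluorescence of SYBR Green-bound parasite DNA, read at 485/535 nm, served as the growth measure. Infected erythrocytes were cultured with compound 72 h; artemisinin (0.29 uM) and DMSO wells defined the normalization range.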

[2] = system: CP286; experiment: as above; settings: P. falciparum in erythrocytes, SYBR Green DNA, 72 h; series mostly up to 28.7 µM
Summary of the method: as §1

[3] = Confirmation and Secondary Assay for Modulators of Hemoglobin Beta Chain Splicing at IVS2 654 locus (AID 910); settings: HeLa EGFP-654 splicing reporter, GFP fluorescence, 48 h; series mostly up to 38.3 µM;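 note: per-well total GFP intensity by laser scanning cytometry after 2-day treatment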
Summary of the method: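 HeLa cells stably carrying EGFP interrupted by mutant beta-globin IVS2-654 intron (CMV-driven) were treated with compound for 2 days at 37C; corrected splicing was scored as total peak GFP intensity per well (488 nm excitation, 500-520 nm emission).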

[4] = Confirmation and Secondary Assay for Modulators of Hemoglobin Beta Chain Splicing at IVS2 705 locus (AID 930); settings: HeLa EGFP-705 splicing reporter, GFP fluorescence, 48 h; series mostly up to 38.3 µM;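 note: HeLa cells stably expressing the EGFP-705 splicing reporter; GFP fluorescence per well restored by corrected splicing of the IVS2-705 intron in EGFP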
Summary of the method: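 HeLa IVS2-705 EGFP reporter cells, 500/well, compound 2 d at 37C; correct splicing yields fluorescent EGFP. Control: 500 nM antisense PNA. Read-out: total peak GFP intensity.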

[5] = system: CP268; experiment: qHTS profiling for inhibitors of Plasmodium falciparum proliferation (AID 504749); note: nearly all actives have a fitted effect of over 60% in size; note: potency is the fitted concentration of half-maximal effect; settings: P. falciparum in erythrocytes, SYBR Green DNA, 72 h; series mostly up to 28.7 µM
Summary of the method: as §1

[6] = system: CP291; experiment: as above; settings: P. falciparum in erythrocytes, SYBR Green DNA, 72 h; series mostly up to 28.7 µM
Summary of the method: as §1

[7] = system: CP297; experiment: as above; settings: P. falciparum in erythrocytes, SYBR Green DNA, 72 h; series mostly up to 28.7 µM
Summary of the method: as §1

[8] = system: CP305; experiment: as above; settings: P. falciparum in erythrocytes, SYBR Green DNA, 72 h; series mostly up to 28.7 µM
Summary of the method: as §1

[9] = system: ECU; experiment: as above; settings: P. falciparum in erythrocytes, SYBR Green DNA, 72 h; series mostly up to 28.7 µM
Summary of the method: as §1

[10] = system: GB4; experiment: as above; settings: P. falciparum in erythrocytes, SYBR Green DNA, 72 h; series mostly up to 28.7 µM
Summary of the method: as §1

[11] = system: P93_24; experiment: as above; settings: P. falciparum in erythrocytes, SYBR Green DNA, 72 h; series mostly up to 28.7 µM
Summary of the method: as §1

[12] = system: TAB109; experiment: as above; settings: P. falciparum in erythrocytes, SYBR Green DNA, 72 h; series mostly up to 28.7 µM
Summary of the method: as §1

[13] = qHTS Assay for Identification of Small Molecule Antagonists for Thrombopoietin (TPO) Signaling Pathway (AID 918); settings: TPO-dependent cell signaling reporter, antagonist mode; note: potency is the fitted concentration of half-maximal effect; nearly all actives have a fitted effect of over 60% in size
Summary of the method: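 Luminescence read-out: GPIIb-promoter luciferase in Ba/F3 cells carrying human TPO receptor. Compounds added with 26 pM TPO (EC50), 24 hrs, 37 C, 5% CO2; cells deprived of IL-3 overnight beforehand. Inhibition of signal scored.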

[14] = molecular target: Pyruvate kinase PKM (Homo sapiens) (UniProt P14618); experiment: qHTS Assay for Inhibitors of Human Muscle Pyruvate Kinase (AID 958); settings: purified human PKM enzyme activity; series mostly up to 57.5 µM
Summary of the method: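 Luminescence from a luciferase ATP-detection/stop reagent reported PKM2 activity. Reactions contained 0.1 nM purified human enzyme, 0.5 mM PEP, 0.1 mM ADP and 7 mM MgCl2 at pH 7.2, run 1 h at RT.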

[15] = molecular target: DNA dC->dU-editing enzyme APOBEC-3G (Homo sapiens) (UniProt Q9HC16); experiment: qHTS for inhibitors of Vif-A3G interactions: Validation (AID 588379); settings: Vif-A3G protein interaction assay; series mostly up to 46.1 µM
Summary of the method: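 Yellow fluorescence (Ex 488, Em 500-530) of Vif-coexpressing HeLa A3G-eYFP cells, scanned by Acumen cytometer, reports blocked A3G degradation. Cells plated at 700/well overnight at 37 deg C before compound addition, then a further overnight compound incubation at 37 deg C.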

Measured: Potency

DNA dC->dU-editing enzyme APOBEC-3G (Homo sapiens), sequence (Q9HC16 whole entry, looked up): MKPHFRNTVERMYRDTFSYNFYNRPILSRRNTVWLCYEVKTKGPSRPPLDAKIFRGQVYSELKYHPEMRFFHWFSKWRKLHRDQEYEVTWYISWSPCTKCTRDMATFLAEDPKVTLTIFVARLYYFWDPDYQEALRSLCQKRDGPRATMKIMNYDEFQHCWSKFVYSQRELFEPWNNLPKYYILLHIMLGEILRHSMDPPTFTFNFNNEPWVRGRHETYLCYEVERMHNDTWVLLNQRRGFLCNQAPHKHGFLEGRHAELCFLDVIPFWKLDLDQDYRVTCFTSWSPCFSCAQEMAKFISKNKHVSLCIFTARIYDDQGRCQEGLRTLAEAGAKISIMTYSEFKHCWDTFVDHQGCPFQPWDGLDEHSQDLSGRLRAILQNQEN
Pyruvate kinase PKM (Homo sapiens), sequence (P14618 whole entry, looked up): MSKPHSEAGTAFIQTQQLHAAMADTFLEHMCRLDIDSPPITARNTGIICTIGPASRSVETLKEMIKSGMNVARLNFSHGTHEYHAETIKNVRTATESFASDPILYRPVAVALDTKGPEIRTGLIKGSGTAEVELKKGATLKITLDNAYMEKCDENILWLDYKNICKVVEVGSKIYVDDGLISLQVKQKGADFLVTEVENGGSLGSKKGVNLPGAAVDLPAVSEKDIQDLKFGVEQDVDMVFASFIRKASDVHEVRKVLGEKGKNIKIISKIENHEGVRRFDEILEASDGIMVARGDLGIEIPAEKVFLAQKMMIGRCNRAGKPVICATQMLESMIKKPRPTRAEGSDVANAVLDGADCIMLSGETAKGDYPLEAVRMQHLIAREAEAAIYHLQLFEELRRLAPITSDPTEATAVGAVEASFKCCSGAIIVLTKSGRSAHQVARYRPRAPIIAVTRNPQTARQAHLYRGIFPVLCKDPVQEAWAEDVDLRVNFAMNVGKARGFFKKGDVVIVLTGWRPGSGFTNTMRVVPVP

OC[C@H](S)CS
inactive: [1]
active: [2] 3.16 µM

N=c1ccn2c(n1)O[C@@H]1[C@@H](O)[C@H](CO)O[C@H]12
inactive: [3] | [4]

C[N+]1(C)[C@@H]2CC(OC(=O)[C@@H](CO)c3ccccc3)C[C@@H]1[C@H]1O[C@H]12 (some centres undefined)
not listed: [1] | [3] | [4] | [13] | [14] | [15]
inactive: all other assays above

CC(=O)N1CCN(c2ccc(OC[C@@H]3CO[C@@](Cn4ccnc4)(c4ccc(Cl)cc4Cl)O3)cc2)CC1
inactive: [6] | [7]

C(=C/c1ccccc1)/CN1CCN(C(c2ccccc2)c2ccccc2)CC1
inactive: [5] | [8] | [9] | [11] | [12]

COc1cc2nc(N(C)CCCNC(=O)[C@@H]3CCCO3)nc(N)c2cc1OC
not listed: [1] | [3] | [4] | [13] | [14] | [15]
inactive: all other assays above

N[C@H](COP(=O)(O)O)C(=O)O
not listed: [3] | [4] | [13] | [14] | [15]
inactive: all other assays above

O=C1O/C(=C\Br)CC[C@@H]1c1cccc2ccccc12
active: [13] 10 µM
inactive: [14]

Oc1ccc([C@@H]2CNCCc3c2cc(O)c(O)c3Cl)cc1
inactive: [15]

Oc1ccc([C@@H]2CNCc3sccc32)cc1O
active: [13] 12.6 µM

CN(C)C(=O)/N=N\C(=O)N(C)C
active: [13] 10 µM
